Data on 15 compounds can be found in PubChem BioAssay.

The nature of assay [1]: compound effects on lung adenocarcinoma cell viability – A549, calcein-AM fluorescence, 48 h, basal, profiling panel (AID 1162). The conditions noted are these: higher = more signal.
The nature of assay [2]: compound effects on differentiated 3T3-L1 adipocyte viability – cell-based, 3T3-L1 adipocytes, calcein-AM fluorescence, 48 h, basal, profiling panel (AID 1163). As to conditions: 3T3-L1 adipocytes viability, higher = more signal.
Assay [3] is described as follows: compound effects on hepatocellular carcinoma cell viability – HepG2, calcein-AM fluorescence, 48 h, basal, profiling panel (AID 1164). As to conditions: higher = more signal.
A short description of assay [4]: compound effects on multiple myeloma cell viability – MM1S, calcein-AM fluorescence, 48 h, basal, profiling panel (AID 1165). The conditions noted are these: higher = more signal.
A short description of assay [5]: calcein-AM signal in unstimulated myeloma cells – cell-based, calcein-AM fluorescence, 48 h, PK04 Diversity Set, profiling panel (AID 1166).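 Note: cells grown under basal conditions without added stimulus.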 The conditions noted are these: RPMI8226 myeloma viability, higher = more signal.
Assay [6] is described as follows: JC-1 mitochondrial signal, unstimulated HepG2 cells – cell-based, JC-1 fluorescence, 24 h, 100 nL compound, profiling panel (AID 1167). The conditions noted are these: HepG2 mitochondrial potential, higher = more signal.
Assay [7] can be described thus: JC-1 mitochondrial signal, unstimulated adipocytes – cell-based, JC-1 fluorescence, 3T3-L1 adipocytes, 24 h, 100 nL compound, profiling panel (AID 1168). As to conditions: JC-1 mitochondrial fluorescence, higher = more signal, called active from +8 up or from −8 down.
The nature of assay [8]: JC-1 mitochondrial signal, unstimulated myeloma cells – cell-based, JC-1 fluorescence, RPMI8226, 24 h, 100 nL compound, profiling panel (AID 1169). The conditions noted are these: JC-1 mitochondrial potential fluorescence, higher = more signal.
Assay [9] can be described thus: JC-1 mitochondrial signal, unstimulated MM1S myeloma – cell-based, JC-1 fluorescence, 24 h, 100 nL compound, profiling panel (AID 1170). As to conditions: MM1S mitochondrial potential, higher = more signal.
Assay [10] in a line: resazurin metabolic signal in A549 cells – cell-based, resazurin fluorescence, 24 h, PK04 Diversity Set, profiling panel (AID 1171). As to conditions: A549 viability, higher = more signal, called active from +8 up or from −8 down.

The source made the active and inactive calls.
Note: test concentration not given here.

Consider `C=CCOC(=O)[C@H]1[C@@H]2C(=O)O[C@@H](c3ccccc3)[C@@H](c3ccccc3)N2[C@@H](c2ccc(OCCOC(=O)[C@H]3C[C@H]4C(=O)N[C@@H](CCCCNC(C)=O)C(=O)N4[C@H]3c3ccc(O)cc3)cc2)[C@]12C(=O)Nc1ccccc12`, for which the z-score was 1.72 in assay [1]; 0.496 in assay [2]; 1.27 in assay [3]; -0.643 in assay [4]; 1.03 in assay [5]; -0.297 in assay [6]. Besides, the z-score in assay [7] was -0.0783 (inactive); in [8], -0.748; in assay [9] it was -0.175; in [10] it was 2.07 (inactive).
As to `Cc1ccccc1C(O)C1C=CC2C(=O)N(C)C(=O)C2N1N(c1ccccc1)c1ccccc1` (stereo not given), the z-score in [1] is -0.665; in assay [2], -1.41; in assay [3], 0.655; in assay [4] it was -0.967; in [5] it was 0.0748; in [6] it was 0.02. Further, the z-score was -0.41 (inactive) in assay [7], -0.217 in assay [8], -0.41 in assay [9] and -0.191 (inactive) in [10].
Regarding `CCCCCCc1nc(C2CC2)cc2c1[Si](C(C)C)(C(C)C)O[C@H]2c1ccccc1`, the z-score in assay [1] is -0.036; in assay [2], -0.177; in [3], -0.106; in assay [4], -0.892; in assay [5], -0.517; in assay [6] it was -1.09. Also, the z-score is -0.731 (inactive) in [7], 0.573 in [8], 0.0835 in assay [9] and 0.254 (inactive) in assay [10].
With `O=C1OCC=C[C@H]2OC34C=CCN(Cn5nnc6ccccc65)C(=O)[C@H]3N(CCCO)C(=O)[C@@H]4[C@@H]12` (stereo not given in full), the z-score in assay [1] is -0.267; in assay [2] it was 0.832; in [3] it was -0.64; in [4], 0.266; in [5] it was 0.0897; in assay [6], -0.541. Also, the z-score is 0.904 (inactive) in assay [7], -0.252 in [8], -1.33 in assay [9] and -0.813 (inactive) in [10].
`O=C1OCC=C[C@H]2OC34C=CCN(Cc5ccccc5)C(=O)[C@H]3N(CCCCCCO)C(=O)[C@@H]4[C@@H]12` (stereo not given in full): the z-score in [1] is 0.131; in assay [2], 0.98; in assay [3], -0.246; in assay [4], 1.62; in assay [5], 0.659; in assay [6] it was -0.1. Further, the z-score was -0.173 (inactive) in assay [7], -0.822 in assay [8], -0.566 in assay [9] and 0.776 (inactive) in [10].
Turning to `CC(C)(C)OC(=O)CC[C@]1(C(=O)NCC(O)CO)N=C(c2ccc(OCCCO)cc2)O[C@H]1c1ccccc1` (stereo not given in full), the z-score in [1] was 0.156; in assay [2] it was 0.833; in assay [3], 0.135; in assay [4], 0.709; in assay [5] it was 0.0887; in [6], 0.52. Moreover, the z-score in assay [7] was -0.24 (inactive); in assay [8], -0.963; in assay [9], 0.437; in assay [10], 0.489 (inactive).
On to `C=CCC(OC(C)=O)[C@@H]1[C@@H](N(Cc2cccc3ccccc23)C(=O)Cc2ccc(OC)cc2)c2cc(OCCCO)ccc2N1C(=O)c1ccc2ccccc2n1` (stereo not given in full), for which the z-score in assay [1] is -0.639; in assay [2] it was 1.69; in assay [3], 0.493; in assay [4] it was -1.27; in [5], -0.192; in [6], 1.64. The z-score in assay [7] was -0.0994 (inactive); in assay [8], 0.106; in assay [9], 0.306; in assay [10], 0.679 (inactive).
Turning to `COCCCNC(=O)[C@]1(CCS(=O)(=O)c2ccccc2)N=C(c2ccc(OCCCO)cc2)O[C@@H]1c1ccccc1CN=[N+]=[N-]`, the z-score in assay [1] was 1.61; in assay [2], 0.652; in assay [3] it was 1.15; in assay [4] it was 0.114; in [5] it was 0.0901; in assay [6], 0.542. Also, the z-score in [7] was 0.482 (inactive); in assay [8], -0.393; in assay [9] it was -1.34; in assay [10] it was -0.97 (inactive).
As for `C=CCC(OC(C)=O)[C@@H]1[C@@H](N(Cc2ccc(-c3cccc(C(F)(F)F)c3)o2)C(=O)c2ccc(C)cc2)c2cc(OCCCO)ccc2N1C(=O)c1ccc2ccccc2c1` (stereo not given in full), the z-score in [1] was -0.403; in [2], 0.821; in assay [3], 0.236; in assay [4], 0.47; in assay [5] it was 0.966; in [6] it was 3.41. The z-score in assay [7] was 0.586 (inactive); in [8], 0.102; in assay [9] it was -0.555; in [10], 0.462 (inactive).
As to `COc1ccc(CCN2C(=O)[C@@]3(Cc4ccccc42)c2ccccc2C(=O)N(Cc2ccccc2OC)[C@H]3c2ccc(CO)cc2)cc1`, the z-score is -0.391 in [1]; 0.677 in assay [2]; -0.264 in assay [3]; -1.98 in [4]; -0.996 in [5]; 0.0826 in [6]. Further, the z-score is 0.16 (inactive) in assay [7], 0.718 in assay [8], 0.464 in assay [9] and 0.271 (inactive) in assay [10].
With `CCOC(=O)C1CCCCN1` (stereo not given), the z-score was -0.293 in assay [1]; 0.542 in assay [2]; 0.0621 in assay [3]; 0.481 in [4]; 0.166 in assay [5]; -0.319 in assay [6]. Further, the z-score is 0.121 (inactive) in assay [7], 0.292 in assay [8], 0.319 in [9] and -0.642 (inactive) in [10].
For `CCCCCCCCCCC(O)C1C=CC2C(=O)N(C)C(=O)C2N1NC(=O)OC(C)(C)C` (stereo not given), the z-score in assay [1] is -3.85; in [2] it was 0.0766; in [3], -5.09; in assay [4], -3.91; in [5] it was -4.14; in [6] it was -3.31. Besides, the z-score was -0.464 (inactive) in assay [7], -0.946 in assay [8], -2.37 in assay [9] and -3.67 (inactive) in assay [10].
For the compound `[N-]=[N+]=NCc1ccccc1[C@H]1OC(c2ccc(OCCCO)cc2)=N[C@@]1(CCS(=O)(=O)c1ccccc1)C(=O)NCC(O)CO` (stereo not given in full), the z-score in assay [1] is -0.257; in assay [2], 0.538; in assay [3] it was 0.0325; in assay [4] it was -0.381; in [5], 0.429; in [6], -1.57. Besides, the z-score in assay [7] is 0.466 (inactive); in assay [8] it was -0.221; in [9], -1.78; in [10], -0.317 (inactive).
With `C=C(/C(=C/C[C@H](OC(C)=O)c1ccccc1OCCO)c1cc(C(=O)OC)ccc1OC)C(C)C`, the z-score in assay [1] is -0.297; in assay [2] it was 1.77; in [3], -0.644; in [4], -1.2; in assay [5], -1.75; in [6], 1.14. The z-score is 1.16 (inactive) in [7], 0.0903 in assay [8], 1.08 in [9] and 0.0515 (inactive) in [10].
Take `CCOC(=O)C[C@H]1[C@H](OC(=O)c2cc3ccccc3oc2=O)[C@@H](NC(=O)Cc2ccc(OC)cc2)c2cc(OCCCO)ccc2N1C(=O)c1ccc2ccccc2n1`: the z-score in assay [1] was 0.167; in assay [2], 0.66; in [3], 0.493; in [4], -0.171; in [5] it was 0.865; in assay [6], -0.917. The z-score is -0.0891 (inactive) in [7], -0.265 in assay [8], 0.429 in [9] and -0.341 (inactive) in assay [10].
